Screening results deposited in PubChem by National Center for Advancing Translational Sciences (NCATS).
RGS4 inh – inhibitors of human regulator of G protein signaling 4. hit rate 0.039% among 390,000. P49798. Potency, µM (series often up to 114 µM), actives largely listed as inhibitors. Transcreener GDP fluorescence polarization, RGS4-accelerated GTP hydrolysis; note: nearly all actives have a fitted effect of over 75% in size
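MLSMR compounds (23 nl, pin-transferred) preincubated 10 min at room temperature with a 500nM (2x) first reagent, then RGS4 at 900nM (2x) plus Transcreener GDP mix added; fluorescence polarization (620/688 nm) read before and after 90 min at 30 °C.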
KB-3-1 cytotox – KB-3-1 parental cell cytotoxicity | KB-3-1 viability, CellTiter-Glo ATP luminescence, 72 h | Potency, µM (highest dose often 46.1 µM), most hits filed as cytotoxic | hit rate 1.4% among 400,000; note: nearly all actives have a fitted effect of over 60% in size
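Here the drug-naive KB-3-1 line serves as comparator for MDR sub-line selectivity; cells received compound titrations, 72 h at 37 °C, then CellTiter-Glo readout.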
PTAP TSG101 blk – blocks PTAP/TSG101 interaction to inhibit HIV-1 budding | Q99816 | Fluorescence polarization, FITC-PTAP peptide / Tsg101 binding | Potency, µM (highest dose often 115 µM), most hits filed as inhibitors | 340,000 tested, under 10 active | AID 493005; active = well fitted inhibition curve with a large enough effect in the main read-out, with a control signal flat, not every such curve was filed as active; inconclusive = small, poorly fitted or top-dose-only effect, or effect the other way, or a change in a side signal; inactive = no such curve, though single readings can be large or run the other way
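Steps: Tsg101 binding domain dispensed (10 uM final), compounds pinned in DMSO, FITC-labeled PTAP-motif peptide added (50 nM final); after 20 min binding at room temperature, polarization measured.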
SW480 rereplic – induces DNA re-replication in SW480 colon adenocarcinoma cells. hit rate 1.8% among 340,000. SW480 DNA re-replication, Hoechst DNA content imaging, 48 h. Potency, µM (highest dose often 46.1 µM), hits mostly activators; note: nearly all actives have a fitted effect of over 55% in size
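Image-based read-out: total Hoechst fluorescence of nuclei (405 nm excitation, 500-530 nm emission), with hits raising the fraction of high-intensity nuclei. SW480 colon cells incubated 48 hr with compounds at 37 C.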
KB-V1 MDR tox – KB-V1 MDR subline cytotoxicity; AID 1347076; KB-V1 MDR cells viability, CellTiter-Glo, 72 h; Potency, µM (titrated, usually from 46.1 µM), most hits filed as cytotoxic; hit rate 3.4% among 400,000; note: nearly all actives have a fitted effect of over 60% in size
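Cytotoxicity toward P-gp-expressing KB-V1 cells was determined as loss of CellTiter-Glo luminescence after 72 h at 37 degrees C. Compounds were tested in quantitative HTS format across a concentration range, with curves fitted to normalized data.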
MCF10A rereplic – induces DNA re-replication in MCF 10a normal breast cells. MCF 10A DNA re-replication, Hoechst nuclear intensity, 48 h. Potency, µM (doses to about 46.1 µM), most hits filed as activators. hit rate 2.9% among 350,000. AID 624296; note: nearly all actives have a fitted effect of over 50% in size
Each line names hits and unclear results; the compound was inactive in the other large screens. Only some compounds are listed: those with a hit (about 6.6% of all), similar ones and a draw of the others. Unless noted, calls come from the whole dose curve; as a rule, active = well fitted curve in the direction sought with a large enough effect; inconclusive = small, poorly fitted or top-dose-only effect, or another doubt; inactive = no such curve, though single readings can be large; an effect the other way counts as inactive or inconclusive.

Cc1nc2c(-c3ccccc3)c(C)nn2c(C)c1CCC(=O)NCc1ccc(F)cc1	none (no result: PTAP TSG101 blk, SW480 rereplic, MCF10A rereplic)
COc1cc(-c2nc(Cn3nnc(C(=O)Nc4cccc(Cl)c4)c3C)c(C)o2)cc(OC)c1OC	none (no result: PTAP TSG101 blk, SW480 rereplic, MCF10A rereplic)
COc1ccc(CNC(=O)CCc2c(C)c3cc4c(C)c(C)oc4cc3oc2=O)cc1OC	none (no result: KB-3-1 cytotox, PTAP TSG101 blk, SW480 rereplic, KB-V1 MDR tox, MCF10A rereplic)
Cc1ccccc1C(=O)/C(C#N)=N/Nc1c(C)n(C)n(-c2ccccc2)c1=O	SW480 rereplic inconclusive, KB-V1 MDR tox 0.46µM
O=S(=O)(O)c1ccc(O)cc1	none (no result: RGS4 inh, KB-3-1 cytotox, PTAP TSG101 blk, KB-V1 MDR tox)
